Our source for the inhibition values is PubChem BioAssay.

A word on the inhibition: it is how much of the control response was suppressed.

SMILES strings stand for the structures. Calls of active or inactive are those of the source. How the calls were made is not given here.

The test in a line: inhibition of Brca1/Bard1 split-luciferase complementation, confirmation, counter-screen for Mdm2/MdmX interaction inhibitor project, luminescence, single concentration (AID 504668). To be noted: Brca1/Bard1 bimolecular luciferase complementation counterscreen, at 8 µM, stronger effect = higher value.
Turning to `Oc1c(C(c2ccccc2Cl)N2CCCC2)ccc2cccnc12` (centres undefined), the inhibition was 31.4% (active). For `CC(=O)/C(C#N)=C1\NC(=O)C(Cc2ccc(C)c(Cl)c2)S1` (centres undefined), the inhibition is 31.8% (active). Then `Cc1cc(SCC(=O)N/N=C/c2ccc(O)cc2O)nc2ccccc12`, with 32.4% (active).

Take `COc1ccc(C(=O)C(CN2CCCC2)c2ccccc2)cc1` (centres undefined): the inhibition is 27.6% (active). In the case of `CC(C)(C)c1ccc(-c2nnc3sc(-c4ccccn4)nn23)cc1` it was 30.2% (active). For `O=c1c2ccccc2nc(/C=C/c2cc(Br)ccc2O)n1CCO`, the inhibition was 32.4% (active). `CCOc1cc(/C=N/NC(=O)Cc2ccc(C(F)(F)F)cc2[N+](=O)[O-])c(Br)cc1OC`: the inhibition was 30.8% (active).

For the compound `O=[N+]([O-])c1ccccc1C1Nc2cccc3cccc(c23)N1`, the inhibition was 26.9% (active).

For the compound `N#CC(C#N)=C(Nc1ccc(F)cc1)SCc1cccc(F)c1`, the inhibition is 23.3% (active). `O=C(Nc1ccc(OC(F)(F)F)cc1)Nc1cccc([N+](=O)[O-])c1`: the inhibition is 35.8% (active). Then `COc1cc(OC)c2cc(C(=O)N/N=C/c3cccc(OC)c3O)[nH]c2c1`, with 33.8% (active); and `CN(C)C=Nc1ncc2c([nH]c3ccccc32)c1C#N`, with 23% (active); and `Cc1cc(Br)cc(/C=N/NC(=O)c2ccc3c(c2)OCO3)c1O`, with 33% (active). With `COc1cc(/C=C/C(=O)c2ccc(O)cc2)ccc1OCC#N`, the inhibition was 35.9% (active). On to `O=C(N/N=C/c1cc(Br)ccc1O)c1cccc(N2CCCC2=O)c1`, for which the inhibition is 31.4% (active). With `COc1cc(/C=C/[N+](=O)[O-])ccc1OCc1cccc(C(=O)O)c1`, the inhibition was 35.1% (active). Turning to `Cc1cc(Nc2cccc([N+](=O)[O-])c2)n2c(nc3ccccc32)c1C#N`, the inhibition was 30.7% (active). Consider `COc1ccc(C(=O)N/N=C/c2cc(Br)ccc2O)cc1OC`, for which the inhibition was 29.6% (active).

For `CN(C)CCN(C(=O)/C=C/c1cccs1)c1nc2c(F)cc(F)cc2s1`, the inhibition was 28.9% (active). In the case of `c1ccc(CNc2nc(-c3ccccn3)nc3ccccc23)cc1` it was 23.3% (active); in that of `CCOc1ccc(OCc2ccc(C(=O)NN=Cc3ccc[nH]3)cc2)cc1`, 28% (active).

On to `Nc1cccc2nc3ccccc3cc12`, for which the inhibition is 32.2% (active). As for `O=C(Nc1cccc(Cl)c1)Nc1nnc(CSCCOc2ccc(Cl)cc2)s1`, the inhibition was 23% (active). Regarding `CCN(CC)S(=O)(=O)c1ccc2c(c1)C(=NO)c1cc(S(=O)(=O)N(CC)CC)ccc1-2`, the inhibition was 23.7% (active). In the case of `CN1CCN(Cc2cc(COCc3ccccc3)c3cccnc3c2O)CC1` it was 29.5% (active); in that of `O=C(CSc1nnnn1-c1ccccc1)Nc1nsc(-c2ccccc2)n1`, 27.7% (active). Consider `CCCC(=O)NC(c1ccc(OC)c(OC)c1)c1cc(Cl)c2cccnc2c1O` (centres undefined), for which the inhibition was 27.9% (active).

`Cc1nc(NC(=O)/C=C/c2ccccc2)n[nH]1`: the inhibition was 32.9% (active). As for `Cc1ccc(NC(=O)Cn2nnc(C(=O)NCCc3ccccc3)c2N)cc1Cl`, the inhibition was 29.3% (active). Take `CCC(=O)NC(c1ccc(C)cc1)c1cc(Cl)c2cccnc2c1O` (centres undefined): the inhibition was 23.8% (active). In the case of `OC(CNCc1ccc(-c2ccccc2)cc1)c1ccccc1` (centres undefined) it was 26.9% (active); in that of `CCn1c(C)cc(C(=O)CN2C(=O)c3ccccc3S2(=O)=O)c1C`, 23.2% (active). For the compound `COc1ccc(N/N=C(/N=Nc2nc(C)cc(=O)[nH]2)c2ccccc2)cc1`, the inhibition was 30.7% (active). Regarding `COc1ccc(Oc2ccc(/C=C/C(=O)c3cccc(OC)c3)cc2[N+](=O)[O-])cc1`, the inhibition was 26.2% (active). Then `COc1ccc(C(=O)C(CCCCC(CN(C)C)C(=O)c2ccc(OC)cc2)CN(C)C)cc1` (centres undefined), with 30.7% (active); and `CCOc1cccc2sc(NC(=O)CCS(=O)(=O)c3ccccc3)nc12`, with 35.4% (active); and `COc1ccc(CCNC(=O)c2cc3c(=O)n4ccccc4nc3n(Cc3ccco3)c2=N)cc1OC`, with 26.2% (active).

`Cc1cc(NC(=O)/C=C/C(=O)N(c2ccccc2C)C(C(=O)NC2CCCC2)c2ccc(F)cc2)no1` (centres undefined): the inhibition is 28.7% (active). Then `Cc1cc(C)c2nc(N3CCC(C(=O)NCCCN4CC(C)CC(C)C4)CC3)sc2c1` (centres undefined), with 32.3% (active).
